Assay in all cases: DAPPL (digital affinity profiling via proximity ligation, sequencing); 10 mM Tris-HCl pH 7.5, 50 mM NaCl, 1 mM DTT, 4% glycerol, room temperature, 30 min; GST-TFs on glutathione beads, 16-mer random dsDNA library, 0.1% formaldehyde crosslink after washing; high values mean tight binding
Experiment [1] has as its target T1, FEV (Homo sapiens, UniProt Q99581 1-238).
T1 sequence: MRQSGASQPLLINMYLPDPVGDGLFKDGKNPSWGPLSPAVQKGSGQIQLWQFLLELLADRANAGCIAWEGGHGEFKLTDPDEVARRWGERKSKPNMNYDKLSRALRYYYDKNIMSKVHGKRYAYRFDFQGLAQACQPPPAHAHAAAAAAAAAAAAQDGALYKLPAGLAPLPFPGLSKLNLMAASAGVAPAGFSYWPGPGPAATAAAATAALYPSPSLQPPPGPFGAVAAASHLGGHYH
The following applies: protein: recombinant; tags: N-terminal GST; dsDNA, one strand shown. The gist of the method: (§1)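 In yeast, human transcription factors were expressed with a GST fusion, then pulled down on glutathione beads and given DNA barcodes. Pooled with a tag-only sample, they were exposed to 200 nmole of a 16-mer random double-stranded DNA library (Tris/NaCl/DTT/glycerol buffer, room temperature, 30 min), washed, crosslinked with 0.1% formaldehyde, proximity-ligated using BsaI/T4 ligase for 1 h at 37 °C, PCR-amplified and read on an Illumina NextSeq500. Each hexamer's frequency of reads for a factor, divided by the matching frequency for the tag-only sample, gives the binding signal.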

Experiment [2] concerns the target ETV5 (Homo sapiens, UniProt P41161 1-510). The following applies: protein: recombinant; tags: N-terminal GST; dsDNA, one strand shown. The method in brief: as §1
For experiment [3], the target named is HSF1 (Homo sapiens, UniProt Q00613 1-529). The following applies: protein: recombinant; tags: N-terminal GST; chain copies: 3; dsDNA, one strand shown. The method in brief: as §1
Chain of HSF1 (Q00613 whole entry): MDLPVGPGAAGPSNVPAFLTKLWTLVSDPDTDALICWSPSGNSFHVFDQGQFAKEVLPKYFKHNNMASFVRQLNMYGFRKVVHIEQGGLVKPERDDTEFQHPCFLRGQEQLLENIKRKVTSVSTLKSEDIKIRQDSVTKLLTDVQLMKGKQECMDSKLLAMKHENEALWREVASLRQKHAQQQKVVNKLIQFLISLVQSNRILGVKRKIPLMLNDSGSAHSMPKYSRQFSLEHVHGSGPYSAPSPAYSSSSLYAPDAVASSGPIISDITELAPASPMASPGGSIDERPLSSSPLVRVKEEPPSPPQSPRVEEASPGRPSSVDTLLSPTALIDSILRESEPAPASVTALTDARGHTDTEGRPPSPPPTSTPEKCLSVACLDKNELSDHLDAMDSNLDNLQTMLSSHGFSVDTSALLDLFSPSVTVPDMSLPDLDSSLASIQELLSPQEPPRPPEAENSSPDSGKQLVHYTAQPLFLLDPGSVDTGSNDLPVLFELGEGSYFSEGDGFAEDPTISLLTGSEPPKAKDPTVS
Experiment [4] concerns the target T2, SPIC (Homo sapiens, UniProt Q8N5J4 1-248).
T2 sequence: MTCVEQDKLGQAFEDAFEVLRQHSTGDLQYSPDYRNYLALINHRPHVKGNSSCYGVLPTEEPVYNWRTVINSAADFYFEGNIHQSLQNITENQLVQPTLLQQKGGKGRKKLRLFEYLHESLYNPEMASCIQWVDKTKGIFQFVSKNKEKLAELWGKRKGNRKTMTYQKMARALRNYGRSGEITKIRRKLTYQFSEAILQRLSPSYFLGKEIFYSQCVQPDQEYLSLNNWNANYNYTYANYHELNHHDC
The following applies: protein: recombinant; tags: N-terminal GST; dsDNA, one strand shown. The gist of the method: as §1

The target of experiment [5] is ELF4 (Homo sapiens, UniProt Q99607 1-663). The conditions noted are these: protein: recombinant; tags: N-terminal GST; dsDNA, one strand shown. The gist of the method:
as §1

In experiment [6] the target is T3, ELK4 (Homo sapiens, UniProt P28324-2 1-405).
T3 sequence: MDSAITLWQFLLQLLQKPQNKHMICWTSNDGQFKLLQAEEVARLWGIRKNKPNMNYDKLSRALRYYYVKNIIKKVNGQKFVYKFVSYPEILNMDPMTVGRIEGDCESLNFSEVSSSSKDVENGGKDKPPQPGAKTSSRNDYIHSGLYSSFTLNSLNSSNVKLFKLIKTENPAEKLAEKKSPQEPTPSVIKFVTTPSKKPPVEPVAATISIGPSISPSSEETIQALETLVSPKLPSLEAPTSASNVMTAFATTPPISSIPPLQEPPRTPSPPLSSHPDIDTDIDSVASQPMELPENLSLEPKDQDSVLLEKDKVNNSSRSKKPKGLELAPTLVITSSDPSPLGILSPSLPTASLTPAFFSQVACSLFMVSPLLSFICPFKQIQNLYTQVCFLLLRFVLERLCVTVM
The following applies: protein: recombinant; tags: N-terminal GST; dsDNA, one strand shown. The gist of the method:
as §1

Experiment [7] deals with T4, ETV2 (Homo sapiens, UniProt O00321 1-342).
T4 sequence: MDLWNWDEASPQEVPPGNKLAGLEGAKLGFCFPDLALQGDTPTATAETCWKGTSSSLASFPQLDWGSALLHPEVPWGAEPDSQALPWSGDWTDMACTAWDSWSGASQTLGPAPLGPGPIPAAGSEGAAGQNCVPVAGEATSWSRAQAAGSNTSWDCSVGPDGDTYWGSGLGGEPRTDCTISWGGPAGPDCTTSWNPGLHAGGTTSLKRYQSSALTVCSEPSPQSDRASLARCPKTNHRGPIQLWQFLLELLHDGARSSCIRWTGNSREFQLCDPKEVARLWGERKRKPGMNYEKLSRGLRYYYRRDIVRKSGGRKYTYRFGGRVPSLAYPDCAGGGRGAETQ
The following applies: protein: recombinant; tags: N-terminal GST; dsDNA, one strand shown. The gist of the method: as §1

The target of experiment [8] is T5, ELF3 (Homo sapiens, UniProt P78545 1-371).
T5 sequence: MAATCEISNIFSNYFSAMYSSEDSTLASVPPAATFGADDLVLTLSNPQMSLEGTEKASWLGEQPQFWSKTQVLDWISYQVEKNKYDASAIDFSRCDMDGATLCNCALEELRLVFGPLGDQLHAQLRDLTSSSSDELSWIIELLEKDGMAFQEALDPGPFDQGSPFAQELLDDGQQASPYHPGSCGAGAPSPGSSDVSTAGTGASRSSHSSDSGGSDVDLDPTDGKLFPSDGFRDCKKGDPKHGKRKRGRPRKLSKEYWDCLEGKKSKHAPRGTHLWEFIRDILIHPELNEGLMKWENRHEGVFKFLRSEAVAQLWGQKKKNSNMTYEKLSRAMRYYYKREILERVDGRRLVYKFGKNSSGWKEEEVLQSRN
The following applies: protein: recombinant; tags: N-terminal GST; dsDNA, one strand shown. The method in brief: as §1

The target in experiment [9] is CRX (Homo sapiens, UniProt O43186 1-299). The following applies: protein: recombinant; tags: N-terminal GST; dsDNA, one strand shown. The method in brief: as §1
Chain of CRX (O43186 whole entry): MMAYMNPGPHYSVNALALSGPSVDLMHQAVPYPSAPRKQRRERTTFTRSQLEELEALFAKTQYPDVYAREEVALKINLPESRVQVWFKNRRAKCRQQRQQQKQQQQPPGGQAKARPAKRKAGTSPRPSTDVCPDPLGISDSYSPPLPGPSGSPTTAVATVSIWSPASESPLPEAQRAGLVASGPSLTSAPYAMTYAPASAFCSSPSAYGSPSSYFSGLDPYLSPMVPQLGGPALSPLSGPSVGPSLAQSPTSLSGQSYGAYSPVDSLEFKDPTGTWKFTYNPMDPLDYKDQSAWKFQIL
Experiment [10] has as its target ETV1 (Homo sapiens, UniProt P50549 1-477). The conditions noted are these: protein: recombinant; tags: N-terminal GST; dsDNA, one strand shown. The method in brief: as §1
For experiment [11], the target named is T6, ERF (Homo sapiens, UniProt P50548 1-548).
T6 sequence: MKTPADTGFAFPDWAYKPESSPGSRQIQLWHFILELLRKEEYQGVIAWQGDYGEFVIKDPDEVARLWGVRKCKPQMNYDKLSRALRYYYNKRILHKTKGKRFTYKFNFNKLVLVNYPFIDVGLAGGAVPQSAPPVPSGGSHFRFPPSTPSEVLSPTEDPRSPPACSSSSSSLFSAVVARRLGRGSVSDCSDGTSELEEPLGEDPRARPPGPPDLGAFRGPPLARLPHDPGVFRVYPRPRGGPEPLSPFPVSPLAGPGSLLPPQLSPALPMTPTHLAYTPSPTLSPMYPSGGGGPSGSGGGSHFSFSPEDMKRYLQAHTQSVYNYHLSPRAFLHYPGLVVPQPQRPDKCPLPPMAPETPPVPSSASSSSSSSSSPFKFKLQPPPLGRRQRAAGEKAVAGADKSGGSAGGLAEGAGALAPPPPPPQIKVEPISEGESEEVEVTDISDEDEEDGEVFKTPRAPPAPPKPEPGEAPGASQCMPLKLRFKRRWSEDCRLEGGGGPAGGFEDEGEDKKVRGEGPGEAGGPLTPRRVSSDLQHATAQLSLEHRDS
The following applies: protein: recombinant; tags: N-terminal GST; dsDNA, one strand shown. The gist of the method:
as §1

Experiment [12] addresses T7, ETV3L (Homo sapiens, UniProt Q6ZN32 1-361).
T7 sequence: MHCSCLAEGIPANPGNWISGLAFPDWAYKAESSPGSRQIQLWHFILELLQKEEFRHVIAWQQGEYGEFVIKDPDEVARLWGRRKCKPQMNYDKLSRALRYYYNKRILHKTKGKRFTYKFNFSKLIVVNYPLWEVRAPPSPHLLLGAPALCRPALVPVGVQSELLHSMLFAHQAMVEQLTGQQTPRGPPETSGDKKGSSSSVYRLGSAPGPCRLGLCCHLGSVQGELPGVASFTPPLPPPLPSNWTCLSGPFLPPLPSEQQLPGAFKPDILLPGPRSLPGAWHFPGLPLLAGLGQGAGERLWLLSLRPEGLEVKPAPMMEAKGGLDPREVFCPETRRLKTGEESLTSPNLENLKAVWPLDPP
The following applies: protein: recombinant; tags: N-terminal GST; dsDNA, one strand shown. The gist of the method:
as §1

The target in experiment [13] is T8, ETS2 (Homo sapiens, UniProt P15036 1-469).
T8 sequence: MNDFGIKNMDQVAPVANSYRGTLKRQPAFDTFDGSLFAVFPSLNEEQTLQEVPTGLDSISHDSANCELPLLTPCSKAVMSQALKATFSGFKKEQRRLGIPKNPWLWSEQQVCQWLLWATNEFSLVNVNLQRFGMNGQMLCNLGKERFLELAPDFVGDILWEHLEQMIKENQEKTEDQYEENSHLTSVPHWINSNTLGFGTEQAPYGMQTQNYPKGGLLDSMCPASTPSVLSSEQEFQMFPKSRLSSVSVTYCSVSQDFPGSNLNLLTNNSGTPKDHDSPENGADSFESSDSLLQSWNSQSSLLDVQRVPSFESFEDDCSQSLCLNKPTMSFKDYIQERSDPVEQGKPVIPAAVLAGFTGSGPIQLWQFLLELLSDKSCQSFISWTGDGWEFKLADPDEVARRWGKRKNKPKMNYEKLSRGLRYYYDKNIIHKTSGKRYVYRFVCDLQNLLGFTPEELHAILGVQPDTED
The following applies: protein: recombinant; tags: N-terminal GST; dsDNA, one strand shown. The gist of the method: as §1

The target in experiment [14] is T9, SPDEF (Homo sapiens, UniProt O95238 1-335).
T9 sequence: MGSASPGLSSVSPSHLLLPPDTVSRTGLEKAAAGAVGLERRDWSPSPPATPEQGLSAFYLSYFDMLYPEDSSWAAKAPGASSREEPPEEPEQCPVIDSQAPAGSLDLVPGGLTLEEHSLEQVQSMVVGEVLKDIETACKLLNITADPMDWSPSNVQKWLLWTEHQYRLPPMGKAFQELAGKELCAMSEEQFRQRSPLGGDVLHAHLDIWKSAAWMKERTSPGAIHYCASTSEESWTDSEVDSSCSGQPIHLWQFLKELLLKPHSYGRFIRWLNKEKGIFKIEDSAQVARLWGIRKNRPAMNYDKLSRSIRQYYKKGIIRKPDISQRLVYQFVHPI
The conditions noted are these: protein: recombinant; tags: N-terminal GST; dsDNA, one strand shown. The method in brief:
as §1

The target in experiment [15] is T10, ETV7 (Homo sapiens, UniProt Q9Y603 1-341).
T10 sequence: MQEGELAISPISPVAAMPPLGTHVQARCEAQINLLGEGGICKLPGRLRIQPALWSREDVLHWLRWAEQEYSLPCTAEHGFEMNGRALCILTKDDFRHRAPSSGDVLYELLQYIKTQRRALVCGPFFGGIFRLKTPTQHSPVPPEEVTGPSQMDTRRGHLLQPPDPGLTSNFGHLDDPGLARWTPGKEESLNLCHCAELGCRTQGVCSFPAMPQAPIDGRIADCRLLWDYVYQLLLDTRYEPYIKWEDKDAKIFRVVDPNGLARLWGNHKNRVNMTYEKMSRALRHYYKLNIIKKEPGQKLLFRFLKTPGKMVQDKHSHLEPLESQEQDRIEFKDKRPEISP
The conditions noted are these: protein: recombinant; tags: N-terminal GST; dsDNA, one strand shown. The gist of the method: as §1

Experiment [16] concerns the target T11, ELF5 (Homo sapiens, UniProt Q9UKW6-2 1-255).
T11 sequence: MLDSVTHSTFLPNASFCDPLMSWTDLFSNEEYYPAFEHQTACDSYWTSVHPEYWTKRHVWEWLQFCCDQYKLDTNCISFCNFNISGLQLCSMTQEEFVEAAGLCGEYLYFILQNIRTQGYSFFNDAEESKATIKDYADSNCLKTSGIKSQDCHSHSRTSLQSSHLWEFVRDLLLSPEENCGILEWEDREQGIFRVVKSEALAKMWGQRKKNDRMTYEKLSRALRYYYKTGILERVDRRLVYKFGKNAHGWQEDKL
The following applies: protein: recombinant; tags: N-terminal GST; dsDNA, one strand shown. The method in brief: as §1

In experiment [17] the target is T12, ETV3 (Homo sapiens, UniProt P41162-2 1-143).
T12 sequence: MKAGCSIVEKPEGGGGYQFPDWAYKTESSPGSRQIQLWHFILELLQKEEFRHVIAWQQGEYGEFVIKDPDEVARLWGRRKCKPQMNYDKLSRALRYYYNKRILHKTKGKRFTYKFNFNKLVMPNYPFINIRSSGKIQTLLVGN
The following applies: protein: recombinant; tags: N-terminal GST; dsDNA, one strand shown. The method in brief:
as §1

The target of experiment [18] is ETV6 (Homo sapiens, UniProt P41212 1-452). The following applies: protein: recombinant; tags: N-terminal GST; dsDNA, one strand shown. The gist of the method: as §1
Chain of ETV6 (P41212 whole entry): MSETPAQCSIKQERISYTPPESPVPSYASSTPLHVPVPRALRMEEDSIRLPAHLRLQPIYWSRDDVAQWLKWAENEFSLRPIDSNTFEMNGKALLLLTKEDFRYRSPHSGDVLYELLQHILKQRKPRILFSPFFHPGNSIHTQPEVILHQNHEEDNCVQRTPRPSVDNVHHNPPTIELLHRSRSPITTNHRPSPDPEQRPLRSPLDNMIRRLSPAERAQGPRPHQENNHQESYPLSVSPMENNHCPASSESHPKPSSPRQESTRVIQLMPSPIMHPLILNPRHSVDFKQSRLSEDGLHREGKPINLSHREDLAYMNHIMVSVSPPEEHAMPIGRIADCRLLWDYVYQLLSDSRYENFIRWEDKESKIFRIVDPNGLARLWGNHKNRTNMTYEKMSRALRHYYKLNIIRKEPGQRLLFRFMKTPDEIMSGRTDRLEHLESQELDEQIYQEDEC

The values that follow come from article PMC7862700, “An all-to-all approach to the identification of sequence-specific readers for epigenetic DNA modifications on cytosine”.

Chain of ELF4 (Q99607 whole entry): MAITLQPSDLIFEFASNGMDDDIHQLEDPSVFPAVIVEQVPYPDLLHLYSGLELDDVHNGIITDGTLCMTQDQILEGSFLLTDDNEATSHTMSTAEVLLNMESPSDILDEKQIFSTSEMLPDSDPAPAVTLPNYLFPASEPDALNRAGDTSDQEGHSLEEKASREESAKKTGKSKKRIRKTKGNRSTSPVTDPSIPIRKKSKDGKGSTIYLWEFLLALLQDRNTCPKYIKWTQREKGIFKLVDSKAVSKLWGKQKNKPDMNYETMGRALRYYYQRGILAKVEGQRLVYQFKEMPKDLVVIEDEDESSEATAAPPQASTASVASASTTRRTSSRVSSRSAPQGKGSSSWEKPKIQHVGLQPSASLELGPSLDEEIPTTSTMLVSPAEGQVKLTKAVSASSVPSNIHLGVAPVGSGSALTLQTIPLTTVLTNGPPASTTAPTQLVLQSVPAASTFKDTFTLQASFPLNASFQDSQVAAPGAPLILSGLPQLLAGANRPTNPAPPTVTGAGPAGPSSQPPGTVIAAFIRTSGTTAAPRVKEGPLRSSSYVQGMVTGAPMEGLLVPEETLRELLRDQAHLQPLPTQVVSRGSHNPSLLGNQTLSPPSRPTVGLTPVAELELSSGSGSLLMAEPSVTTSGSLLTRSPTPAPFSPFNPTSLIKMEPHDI
Chain of ETV5 (P41161 whole entry): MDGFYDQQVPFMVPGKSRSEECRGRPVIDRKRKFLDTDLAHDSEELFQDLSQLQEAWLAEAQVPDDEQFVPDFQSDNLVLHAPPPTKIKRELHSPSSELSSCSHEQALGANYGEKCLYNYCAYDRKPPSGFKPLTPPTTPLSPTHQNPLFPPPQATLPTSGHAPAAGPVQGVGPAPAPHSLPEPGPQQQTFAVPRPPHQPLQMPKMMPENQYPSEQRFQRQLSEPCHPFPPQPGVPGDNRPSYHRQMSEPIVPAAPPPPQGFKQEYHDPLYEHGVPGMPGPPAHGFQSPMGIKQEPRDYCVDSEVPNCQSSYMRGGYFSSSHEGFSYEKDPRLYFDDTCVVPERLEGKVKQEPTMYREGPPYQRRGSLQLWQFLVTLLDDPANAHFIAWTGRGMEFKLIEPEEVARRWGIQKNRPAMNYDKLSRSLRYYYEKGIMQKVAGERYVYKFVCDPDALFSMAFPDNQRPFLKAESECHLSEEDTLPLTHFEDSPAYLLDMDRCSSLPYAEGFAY
Chain of ETV1 (P50549 whole entry): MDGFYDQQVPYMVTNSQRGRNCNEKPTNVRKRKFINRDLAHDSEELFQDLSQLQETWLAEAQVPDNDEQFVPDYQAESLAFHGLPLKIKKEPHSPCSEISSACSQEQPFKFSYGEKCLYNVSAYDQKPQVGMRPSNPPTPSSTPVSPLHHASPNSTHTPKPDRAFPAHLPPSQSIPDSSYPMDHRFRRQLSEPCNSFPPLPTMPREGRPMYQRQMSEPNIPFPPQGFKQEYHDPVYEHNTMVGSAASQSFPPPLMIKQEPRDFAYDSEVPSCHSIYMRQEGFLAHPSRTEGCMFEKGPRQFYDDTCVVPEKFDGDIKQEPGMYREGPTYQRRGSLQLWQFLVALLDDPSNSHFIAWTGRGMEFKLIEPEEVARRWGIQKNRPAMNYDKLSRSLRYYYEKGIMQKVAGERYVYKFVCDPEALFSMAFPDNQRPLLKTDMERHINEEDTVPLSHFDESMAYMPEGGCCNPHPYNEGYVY

For the sequence TTCGGT, the binding signal was 1.16 fold enrichment (6-mer frequency, TF over GST control) in experiment [1]; 1.23 fold enrichment (6-mer frequency, TF over GST control) in experiment [2]; 1.22 fold enrichment (6-mer frequency, TF over GST control) in [3]; 1.34 fold enrichment (6-mer frequency, TF over GST control) in experiment [4]; 1.17 fold enrichment (6-mer frequency, TF over GST control) in experiment [5]; 1.21 fold enrichment (6-mer frequency, TF over GST control) in experiment [6]. The binding signal is 1.13 fold enrichment (6-mer frequency, TF over GST control) in [7]; 1.04 fold enrichment (6-mer frequency, TF over GST control) in [8]; 1 fold enrichment (6-mer frequency, TF over GST control) in [9]; 1.23 fold enrichment (6-mer frequency, TF over GST control) in experiment [10]; 1.18 fold enrichment (6-mer frequency, TF over GST control) in experiment [11]; 1.11 fold enrichment (6-mer frequency, TF over GST control) in experiment [12]. The binding signal was 1.16 fold enrichment (6-mer frequency, TF over GST control) in experiment [13]; 1.13 fold enrichment (6-mer frequency, TF over GST control) in experiment [14]; 1.15 fold enrichment (6-mer frequency, TF over GST control) in experiment [15]; 1.06 fold enrichment (6-mer frequency, TF over GST control) in experiment [16]; 1.07 fold enrichment (6-mer frequency, TF over GST control) in experiment [17]; 1.22 fold enrichment (6-mer frequency, TF over GST control) in experiment [18].
